The record followed here is PubChem BioAssay (NCATS).

Records with an inconclusive call do not appear. Activity calls are given as the source filed them. Calls follow the shape of the dose curve; as a rule, active = well fitted activation curve with a large enough effect in the signal ratio (not every such curve was filed as active); inconclusive = small, poorly fitted or top-dose-only effect, or a change in a side signal; inactive = flat fitted curve, though single readings scatter; the % refers to the signal ratio.

The assay can be described thus: qHTS assay for small molecule activators of the p53 signaling pathway (AID 651743). Also: series mostly up to about 92 µM; % of control where 0% means no effect. The note with it: HCT-116 p53RE-bla, beta-lactamase FRET ratio, 16 h; activation: stronger effect = higher value. The text has this:
National Center for Advancing Translational Sciences [NCATS] NIH Chemical Genomics Center [NCGC] U.S. Environmental Protection Agency [EPA] National Institutes of Environmental Health Sciences [NIEHS] National Toxicology Program [NTP] Assay Overview: p53, a tumor suppressor protein, is activated following cellular insult, including DNA damage and other cellular stresses. The activation of p53 regulates cell fate by inducing DNA repair, cell cycle arrest, apoptosis, or cellular senescence. The activation of p53, therefore, is a good indicator of DNA damage and other cellular stresses. The CellSensor p53RE-bla HCT-116 cell line (Invitrogen) contains a stably integrated beta-lactamase reporter gene under control of the p53 response elements. The activation of the report gene under culture conditions can be detected by fluorescence intensity. This cell line can be used to screen chemicals in a 1536-well plate format and to identify agonists that activate p53 signaling pathway.
Assay Protocol Summary: The p53RE-bla cells were dispensed at 4,000 cells/5 ul/well in 1536-well black wall/clear bottom plates using a Multidrop dispenser. After the assay plates were incubated at a 37 C/5% CO2 incubator for 5 hours, 23 nL of compounds dissolved in DMSO, positive controls or DMSO only was transferred to the assay plate by a pin tool. The plates were incubated at 37 C for 16 hours. After 1 uL of LiveBLAzer B/G FRET substrate was added using a Flying Reagent Dispenser, the plates were incubated at room temperature for 2 hours, and fluorescence intensity was measured by an Envision plate reader.
Background: qHTS replaces the single test concentration by a dilution series.
Consider `CN(C)CCOCCN(C)C`, for which the activation was -2.29% (inactive).
The same measure for `CCCCC/C=C\C/C=C\CCCCCCCC(=O)OC`: -2.82% (inactive).
The same measure for `CCCCCCCC(=O)Oc1c(Br)cc(C#N)cc1Br`: 6.26% (inactive).
As to `CCOCCOCCOC(C)=O`, the activation was 1.91% (inactive).
The same measure for `CC(C)C(=O)OCC(C)(C)C(O)C(C)C` (stereo not given): -2.18% (inactive).
In the case of `CCC(=O)C1C(=O)CC(C(=O)O)CC1=O` (stereo not given), the activation was 2.03% (inactive).
`C=CC(=O)OCC(C)OCC(C)OCC(C)OC(=O)C=C` (stereo not given): the activation is 0.712% (inactive).
Then `CCOC(=O)COc1cc(-n2ncc(C(F)(F)F)c(C)c2=O)c(F)cc1Cl`, with 2.36% (inactive); and `CC(C)C(=O)OC(=O)C(C)C`, with -7.19% (inactive).
On to `O=C=NCCCCCCN=C=O`, for which the activation is 1.63% (inactive).
`CCSC(=O)N(CC(C)C)CC(C)C`: the activation is -3.92% (inactive).
The same measure for `CC1(C)C(C=C(Cl)Cl)[C@H]1C(=O)OCc1cccc(Oc2ccccc2)c1` (stereo not given in full): -1.46% (inactive); for `Cc1cc(C)c(N)c(Cl)c1`: -7.91% (inactive); for `CS/C(=N\O)C(=O)N(C)C`: -0.3% (inactive).
The same measure for `NC(=O)Cc1cccc2ccccc12`: 1.36% (inactive); for `O=C(c1ccccc1)c1ccc(O)c(O)c1O`: -1.01% (inactive).
The same measure for `C=C(C)C(=O)OCCN(C)C`: -0.52% (inactive); for `CC(C)=CCC[C@@H](C)[C@H]1CC[C@@]2(C)C3=C(CC[C@]12C)[C@@]1(C)CC[C@H](O)C(C)(C)[C@@H]1CC3`: 2.67% (inactive); for `c1ccc2cc3ccccc3cc2c1`: 7.64% (inactive).
For the compound `C=C(C)C(=O)OCCC[Si](OC)(OC)OC`, the activation is -1.41% (inactive).
Regarding `CCCCCCCCCCCCCCCCCC#N`, the activation is -6.64% (inactive).
Turning to `CCCCCCc1ccc(N)cc1`, the activation is 0.412% (inactive).
The same measure for `CCCCOCCOCCO`: 0.276% (inactive); for `COC(=O)c1ccc(C(=O)OC)cc1`: -5.18% (inactive).
The same measure for `C=C(C)C(=O)OCCCCCCCCCCCCCCCC`: -3.74% (inactive); for `C=C(C)C(=O)OCCC[Si](Cl)(Cl)Cl`: -1.03% (inactive); for `CCCCCCCCCCCCCCCO`: -0.317% (inactive).
Consider `O=C(O)c1cc(O)c2ccccc2c1O`, for which the activation was -4.76% (inactive).
Then `C=CCCCCCCCCCCCC`, with -3% (inactive); and `CC(C)c1ccc(C(C)C)cc1`, with -6.39% (inactive).
The same measure for `C=C(C)C(=O)OCC[N+](C)(C)C`: 0.0876% (inactive); for `CNc1nc(=O)n(C2CCCCC2)c(=O)n1C`: 0.353% (inactive).
Then `CCC(C)OC(=O)N1CCCCC1CCO` (stereo not given), with -2.97% (inactive); and `CO[Si](CCCOCC1CO1)(OC)OC` (stereo not given), with 1.09% (inactive).
In the case of `CCOC(=O)C(C)Oc1ccc(Oc2nc3ccc(Cl)cc3o2)cc1` (stereo not given), the activation was -9.4% (inactive).
With `CC1(C)CC(OC(=O)CCCCCCCCC(=O)OC2CC(C)(C)NC(C)(C)C2)CC(C)(C)N1`, the activation was -2.75% (inactive).
The same measure for `OC1CCCCCCCCCCC1`: 4.17% (inactive); for `CCCCCC1CCC(=O)O1` (stereo not given): 0.985% (inactive); for `CCCCCc1ccc(N)cc1`: 9.16% (inactive).
Turning to `COC(=O)C1CCC(C(=O)OC)CC1` (stereo not given), the activation was 8.46% (inactive).
